Reference: paper PMC4552634, “A New Set of Chemical Starting Points with Plasmodium falciparum Transmission-Blocking Potential for Antimalarial Drug Discovery” (PLoS ONE, 2015)
About 3,200 (25%) of roughly 13,000 compounds showed an effect of 50% or more. Some of the results follow.

system: P. falciparum stage V gametocytes; design: BacTiter-Glo ATP luminescence viability of purified stage V gametocytes in 384-well plates, per cent inhibition versus DMSO; settings: 48 h, 5 µM; inhibitor

Structure (SMILES)	% Inhibition
O=C(/C=C/c1ccc(Cl)c(Cl)c1)NC1CCC(CN2CCC(c3nc4ccccc4s3)CC2)CC1 (centres unmarked) [TCMDC-140215]	29.32%
CN(C)c1cccc(-c2cnc3ccc(NCc4cccc(Cl)c4)nn23)c1 [TCMDC-136673]	81.33%
O=C(Nc1ccc(-c2cccc(-c3nc4ccc(F)cc4[nH]3)c2)cc1)c1ccncc1 [TCMDC-136957]	-5.175%
Cc1cc(N(C)C)nc(Nc2ccc(NS(=O)(=O)c3ccccc3)cc2)n1 [TCMDC-124952]	7.952%
COc1cc(NCC(CN)Cc2ccc3c(c2)OCO3)nc2ccccc12.Cl (centres unmarked) [TCMDC-140387]	69.08%
O=C(O)c1ccc2nc(-c3ccccn3)c(-c3ccccn3)nc2c1 [TCMDC-123820]	-4.631%
Cc1ccccc1CNc1noc(-c2sccc2Br)n1 [TCMDC-134183]	-16.29%
O=C(NCCc1ccccc1F)c1ccc(N2CCN(c3ccncc3)CC2)cn1 [TCMDC-135154]	-6.834%
COCCNCc1cccc(-c2cccc(CN(C(=O)Nc3ccccc3)C3CCN(Cc4ccccc4)CC3)c2)c1 [TCMDC-140586]	56.29%
CCN(C)c1cc(C(=O)N[C@@H](Cc2ccccc2)[C@H](O)CNC(C)(C)c2cccc(OC)c2)cc(N2CCCC2=O)c1 [TCMDC-134529]	28.65%
COc1ccccc1Cn1ccnc1SCC(=O)Nc1cc(C(F)(F)F)ccc1Cl [TCMDC-124736]	-16.43%
CC(O)C1CCCCN1C(=O)c1ccc(-c2cccc(-c3nc4cc(F)ccc4[nH]3)c2)cc1 (stereo not drawn) [TCMDC-132333]	18.43%
O=C(NC1CCN(c2ncc(C(F)(F)F)cc2Cl)CC1)c1cccs1 [TCMDC-133802]	15.64%
O=C(Nc1ccc(OC2CCN(Cc3ccsc3)CC2)c(Cl)c1)c1ccco1 [TCMDC-134271]	9.288%
CC(C)(C)OC(=O)N[C@@H](Cc1ccccc1)C(=O)Nc1cccc(-c2cccc(NC(=O)[C@H](Cc3ccccc3)NC(=O)OC(C)(C)C)c2)c1 [TCMDC-131873]	-20.04%
CS(=O)(=O)N(CC(O)Cn1c2ccc(Cl)cc2c2cc(Cl)ccc21)c1ccccc1 (centres unmarked) [TCMDC-124039]	35.36%
FC(F)(F)COc1c(CCNCCCCNCCc2ccc3ccccc3c2OCC(F)(F)F)ccc2ccccc12 [TCMDC-137169]	119.3%
CN(Cc1cccc(F)c1)C1CCN(c2cc(NC(=O)c3cccc(F)c3)ccn2)CC1 [TCMDC-135015]	-7.193%
O=C(NCCCCN1CCC(c2c[nH]c3ccccc23)CC1)c1sc(-c2ccc(C(F)(F)F)cc2)nc1CO [TCMDC-138780]	-12.54%

Structure (SMILES)	% Inhibition
Cc1ccc(Nc2nc(C)cc(NC3CCCC3)n2)cc1 [TCMDC-133470]	43.93%
CC(=O)Nc1ccc(CN2CCC(N(C)c3cc(NC(=O)c4cccc(F)c4)ccn3)CC2)cc1 [TCMDC-134981]	-20.16%
CN(C)c1ccc(-c2csc(C(=O)NCC3CCN(CCC(C)(C)C)C3)c2)cc1 (centres unmarked) [TCMDC-134427]	60.6%
CCCC(C)c1cnc2nc(N)nc(N)c2c1C (stereo not drawn) [TCMDC-137924]	4.639%
Cc1cc([N+](=O)[O-])ccc1N1CCN(CCCCNC(=O)c2ccc(NC(=O)c3ccc(Cl)cc3)cc2)CC1 [TCMDC-138261]	16.06%
CS(=O)(=O)NCCCNCc1cccc(-c2ccc(-c3nc4ccccc4[nH]3)s2)c1.O=C(O)C(F)(F)F [TCMDC-133088]	4.156%
Cc1cc(N2CCN(CC3CCCCC3)CC2)nc(Nc2ccc(Br)cc2)n1 [TCMDC-137021]	-43.3%
NC1=NC(c2ccccc2)(c2ccccc2)C(=O)N1CCCCc1ccccc1 [TCMDC-136488]	3.475%
O=C(/C=C/c1ccc(C(F)(F)F)cc1)NCCCCCN1CCN(C(=O)Nc2ccc(Cl)c(Cl)c2)CC1 [TCMDC-136094]	-8.361%
Cc1cccc(C(=O)N2CCN(Cc3cccc(NC(=O)c4cccs4)c3)CC2)c1 [TCMDC-136328]	7.958%
CN(C)CCN(C)Cc1ccc(-c2ccc3c(Nc4ccc(F)cc4Cl)ccnc3c2)o1 [TCMDC-138447]	57.57%
CCc1cn2c3c(cc(C(=O)N[C@@H](Cc4ccccc4)[C@H](O)CNC(C)C)cc13)N(C)S(=O)(=O)C2 [TCMDC-135401]	-18.09%
CC(C)(C)c1ccc(S(=O)(=O)Nc2ccccc2N2CCOCC2)cc1 [TCMDC-124560]	22.48%
CCN(CCCN1CCCCC1)c1cc(C)nc(Nc2ccc(C)cc2Cl)n1 [TCMDC-132442]	11.92%
CCCCCCCN(CCCCCCC)CCNc1cc(C)nc2ccccc12 [TCMDC-137555]	59.52%
CCCOc1ccc(-c2nonc2NC(=O)c2ccccc2OC)cc1OCCC [TCMDC-124766]	53.56%
CC(Oc1ccc(C(=O)c2ccc(F)cc2)cc1)C(=O)N1CCc2ccccc21 (centres unmarked) [TCMDC-123555]	10.82%
CN(CCc1ccccc1)c1ncc(-c2ccccc2CNCc2ccccc2O)cn1 [TCMDC-132575]	53.28%
COc1cc(C(F)(F)F)cc2[nH]c(CNCCCNc3nc4ccccc4[nH]3)cc12 [TCMDC-140013]	19.83%
